From PubChem BioAssay (NCI) come the findings set out here.

Among the test systems are SK-MEL-2 melanoma; EKVX NSCLC; SN12C renal; UO-31 renal; TK-10 renal; ACHN renal; CAKI-1 renal; A498 renal; CCRF-CEM leukemia; MOLT-4 leukemia; SR leukemia; RPMI-8226 leukemia; OVCAR-8 ovarian; OVCAR-5 ovarian; OVCAR-4 ovarian; SK-OV-3 ovarian; IGROV1 ovarian; OVCAR-3 ovarian; HS 578T breast; NCI/ADR-RES ovarian.
Common to all, as to experiment: NCI-60 one-dose screen, 48 h (100 = growth as untreated, 0 = no growth, -100 = all killed)
Conditions in all cases: 10 µM unless noted

Structures are written as SMILES. Compounds without any hit were thinned out: in the full panel of roughly 83,000, 20% have a hit.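 Results are percent growth after 48 hours of single-concentration exposure. 100 means growth as in untreated cells, lower positive values show inhibition; negative values down to -100 show cell death.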 Values without a mark were called inactive. Active and inactive are the calls of the source. Rule for the calls: active = growth percent below 10; inactive = the rest.

For the molecule `COC(CCP(=O)(c1ccccc1)c1ccccc1)(C(=O)c1ccccc1)c1ccccc1` (stereo not given), the growth in the test with SK-MEL-2 melanoma is 34.7%; in the test with EKVX NSCLC it was 59.2%; in the test with SN12C renal it was 96.7%; in the test with UO-31 renal, 33.4%; with TK-10 renal, 81.1%; in the test with ACHN renal, 71.5%. In addition, the growth is 87.1% in the test with CAKI-1 renal; 83.4% in the test on A498 renal; 35.4% in the test with CCRF-CEM leukemia; 18.3% with MOLT-4 leukemia; -8.14% (active) in the test on SR leukemia; 4.88% (active) in the test with RPMI-8226 leukemia. Moreover, the growth with OVCAR-8 ovarian was 77%; in the test on OVCAR-5 ovarian, 84.1%; in the test with OVCAR-4 ovarian it was 61.3%; in the test on SK-OV-3 ovarian, 83.5%; with IGROV1 ovarian, -19.4% (active); in the test with OVCAR-3 ovarian, 77.1%. Moreover, the growth with HS 578T breast is 83.5%; in the test on NCI/ADR-RES ovarian, 57.7%.
`CSc1nc(CC(C)C)c(C#N)c(=O)n1C`: the growth was 85.8% in the test on SK-MEL-2 melanoma; 64.3% with EKVX NSCLC; 29.1% with SN12C renal; 38.9% with UO-31 renal; 34.2% in the test with TK-10 renal; 55.6% with ACHN renal. In addition, the growth in the test on CAKI-1 renal is 56.8%; in the test on A498 renal, 47%; in the test with CCRF-CEM leukemia, 49.2%; in the test with MOLT-4 leukemia, 46.1%; with SR leukemia, 47.4%; with RPMI-8226 leukemia it was 64.5%. In addition, the growth was 77.1% in the test with OVCAR-8 ovarian; 74.7% in the test with OVCAR-5 ovarian; 52.4% in the test on OVCAR-4 ovarian; 87.7% with SK-OV-3 ovarian; 71.8% in the test with IGROV1 ovarian; 61.3% in the test on OVCAR-3 ovarian. Further, the figures for the growth in the test with HS 578T breast and in the test on NCI/ADR-RES ovarian were 58.4% and 72.5%, respectively.
As for `N#C/C(=C\c1cccc2cnccc12)N1N=NC2C=CC=CC21` (stereo not given), the growth with SK-MEL-2 melanoma was 61.3%; in the test on EKVX NSCLC, 40.4%; with SN12C renal, 30.7%; in the test with UO-31 renal it was 27.2%; in the test on TK-10 renal it was 55.6%; with ACHN renal, 19.2%. The growth is 27% with CAKI-1 renal; 38.5% in the test on A498 renal; 10.2% in the test on CCRF-CEM leukemia; 31.7% in the test on MOLT-4 leukemia; 26.3% in the test with SR leukemia; 18.8% in the test with RPMI-8226 leukemia. Also, the growth was 42.9% with OVCAR-8 ovarian; 51.8% in the test with OVCAR-5 ovarian; 25.2% in the test on OVCAR-4 ovarian; 86.1% with SK-OV-3 ovarian; 27.9% in the test with IGROV1 ovarian; 6.92% (active) with OVCAR-3 ovarian. Further, the values for the growth in the test with HS 578T breast and with NCI/ADR-RES ovarian were 24.2% and 42.7%, respectively.
With `O=S(=O)(c1ccc(NCSc2nc3ccccc3s2)cc1)c1ccc(NCSc2nc3ccccc3s2)cc1`, the growth in the test with SK-MEL-2 melanoma was 78.8%; in the test with EKVX NSCLC, 101%; with SN12C renal it was 95.5%; with UO-31 renal it was 60.2%; in the test with TK-10 renal, 92.6%; in the test with ACHN renal it was 102%. In addition, the growth in the test on CAKI-1 renal was 95.4%; in the test on A498 renal it was 112%; in the test with CCRF-CEM leukemia it was 71.8%; in the test on MOLT-4 leukemia, 76.9%; with SR leukemia, 83.4%; in the test on RPMI-8226 leukemia, 92.1%. Further, the growth with OVCAR-8 ovarian was 96.8%; in the test on OVCAR-5 ovarian, 107%; with OVCAR-4 ovarian, 117%; in the test with SK-OV-3 ovarian it was 71.3%; in the test on IGROV1 ovarian it was 97%; with OVCAR-3 ovarian, 97.7%. The growth in the test on HS 578T breast is 90.6%; in the test with NCI/ADR-RES ovarian, 102%.
`NC(=O)[C@@H]1Cc2ccccc2CN1C(=O)c1ccc2c(c1)Cc1ccccc1-2`: the growth with SK-MEL-2 melanoma was 92.8%; in the test with EKVX NSCLC, 83.1%; in the test with SN12C renal, 92.4%; in the test with UO-31 renal it was 61.3%; in the test on TK-10 renal, 93.4%; with ACHN renal, 90.5%. Moreover, the growth in the test on CAKI-1 renal was 80.9%; in the test on A498 renal, 89.2%; in the test on CCRF-CEM leukemia it was 81.9%; in the test on MOLT-4 leukemia, 71.1%; in the test with SR leukemia, 92.6%; in the test with RPMI-8226 leukemia, 60.1%. Moreover, the growth was 75.1% in the test on OVCAR-8 ovarian; 98.8% in the test with OVCAR-5 ovarian; 84.9% in the test on OVCAR-4 ovarian; 108% in the test with SK-OV-3 ovarian; 90.2% with IGROV1 ovarian; 85.7% with OVCAR-3 ovarian. In addition, the figures for the growth in the test with HS 578T breast and with NCI/ADR-RES ovarian were 93.8% and 62.8%, respectively.
In the case of `N#Cc1c(-c2ccc(F)cc2)cc(-c2cccc(Cl)c2)[nH]c1=O`, the growth is 78.6% with SK-MEL-2 melanoma; 66.9% with EKVX NSCLC; 60.3% in the test with SN12C renal; 54.3% with UO-31 renal; 54.3% in the test on TK-10 renal; 49.4% in the test on ACHN renal. For the same molecule, the growth is 52.1% in the test with CAKI-1 renal; 80.4% with A498 renal; 71.9% in the test with CCRF-CEM leukemia; 88.3% in the test with MOLT-4 leukemia; 113% in the test with SR leukemia; 42.1% in the test on RPMI-8226 leukemia. The growth in the test on OVCAR-8 ovarian was 53.4%; with OVCAR-5 ovarian it was 112%; with OVCAR-4 ovarian, 28%; with SK-OV-3 ovarian it was 79.3%; with IGROV1 ovarian it was 62.8%; in the test on OVCAR-3 ovarian, 7.21% (active). Besides, the growth with HS 578T breast is 46%; in the test on NCI/ADR-RES ovarian it was 71.2%.
With `FC(F)(F)c1cc(N2CCCCC2)nc(NCCCNc2ccnc3cc(Cl)ccc23)n1`, the growth in the test on SK-MEL-2 melanoma was 64.9%; in the test on EKVX NSCLC, 48.3%; in the test on SN12C renal, 69.1%; in the test on UO-31 renal, 46.8%; with TK-10 renal, 63.6%; in the test with ACHN renal, 65.8%. In addition, the growth in the test on CAKI-1 renal is 60.7%; with A498 renal it was 47.8%; in the test with CCRF-CEM leukemia it was 54%; with MOLT-4 leukemia, 40%; in the test with SR leukemia, -4.99% (active); in the test with RPMI-8226 leukemia, 39.9%. Further, the growth in the test with OVCAR-8 ovarian is 66.2%; in the test with OVCAR-5 ovarian, 87.6%; in the test with OVCAR-4 ovarian it was 43.4%; with SK-OV-3 ovarian, 72.1%; with IGROV1 ovarian, 60%; in the test with OVCAR-3 ovarian, 54.8%. Moreover, the growth was 74.7% in the test with HS 578T breast and 44.9% with NCI/ADR-RES ovarian.
On to `Cc1nc2sc(C(=O)Nc3ccccc3)c(N)c2cc1C(O)c1ccccc1` (stereo not given), for which the growth was 54.8% in the test on SK-MEL-2 melanoma; 51.5% in the test with EKVX NSCLC; 25.4% in the test with SN12C renal; 45.7% with UO-31 renal; 59.3% in the test with TK-10 renal; 34.4% in the test with ACHN renal. Moreover, the growth is 24.8% in the test on CAKI-1 renal; -8.48% (active) in the test on A498 renal; 6.36% (active) with CCRF-CEM leukemia; 15.1% in the test on MOLT-4 leukemia; -5.59% (active) in the test with SR leukemia; 5.65% (active) in the test on RPMI-8226 leukemia. The growth in the test on OVCAR-8 ovarian was 19.2%; with OVCAR-5 ovarian, 33.2%; with OVCAR-4 ovarian, 46.9%; with SK-OV-3 ovarian it was 27.3%; with IGROV1 ovarian it was 27.7%; with OVCAR-3 ovarian, 5.62% (active). The growth in the test with HS 578T breast was 8.01% (active); in the test with NCI/ADR-RES ovarian, 15%.
